PubChem BioAssay (NCI)
Compounds without any hit were thinned out: in the full panel of roughly 83,000, 20% have a hit.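 Activity criterion: percent growth below 10, measured after cells in 96-well plates were exposed to a single compound concentration for 48 hours.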 Values without a mark were called inactive. Active and inactive are the calls of the source.

Tested on: MDA-MB-468 breast
Test: NCI-60 one-dose screen, 48 h (100 = growth as untreated, 0 = no growth, -100 = all killed)
Settings: 10 µM unless noted

| SMILES | growth |
| --- | --- |
| Cc1cc(=O)[nH]c(=O)n1Cc1cn(-c2c3ccccc3nc3ccccc23)nn1 | -66.7% (active) |
| CC(C)NS(=O)(=O)c1cccc(-c2ccc3c(=O)n(CCCN)c4c(c3c2)C(=O)c2ccccc2-4)c1 | 111% |
| CCOC(=O)C(C)(C#N)C1C=CCCC1 (centres undefined) | 75.6% |
| COc1ccc(/C=C(\C#N)c2cc3ccccc3n2S(C)(=O)=O)cc1 | 69.3% |
| CCOC(=O)c1c2c(cn1Cc1ccccc1)-c1oncc1CC2 | 105% |
| O=C1C=C(O)C(=O)C(CC2=C(O)C(=O)C=C(O)C2=O)=C1O | 98.7% |
| Cc1c(F)cccc1NC(=O)c1sc2nc3c(cc2c1N)CCCCC3 | 14.8% |
| O=C(CCCC(=O)Nc1ccc(Cn2nnc3cc(Cl)c(Cl)cc32)cc1)Nc1ccc(CN2N=NC3C=C(Cl)C(Cl)=CC32)cc1 (centres undefined) | 59.1% |
| CC(C)(C)CC(C)(C)Nc1c(-c2c(O)c3ccccc3oc2=O)nc2sc3ccccc3n12 | 22.4% |
| COc1ccc(-c2cc(-c3ccc(Cl)cc3)c(C#N)c(=O)n2Cc2ccc(C(=O)O)cc2)cc1 | 73.7% |
| Cc1cc(C)cc(NC2=C(Cl)C(=O)c3nc(C)ccc3C2=O)c1 | -75.8% (active) |
| Cc1ccc(-c2cc(-c3ccc(C)cc3)nc(NCCNc3ccnc4cc(Cl)ccc34)n2)cc1 | -93.2% (active) |
| Nc1ncnc2c1N=C(c1ccc(F)cc1)CC(c1sc(Cl)nc1Cl)N2 (centres undefined) | 91.4% |
| Cc1cc(N2CCCC2)nc(NCc2cc(Nc3ccnc4cc(Cl)ccc34)ccc2F)n1 | -58.7% (active) |
